# In the supplement of paper PMC10338343:
# ± gives the standard deviation.
# Test system: MILI (PIWIL2) piRISC loaded with L1MC piRNA (26 nt)
# Assay: pre-steady-state target cleavage rate (min^-1); guide: L1MC piRNA 5'p-UAACUAAAUACUAUGCAAGCUGUAGG; MIWI and MILI are mouse PIWI proteins and EfPiwi is from a freshwater sponge; tags in brackets are library labels; higher = faster piRNA-guided slicing of the target
# Conditions: auxiliary factor: 500 nM mouse GTSF1
# Outline: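 For Cleave-'n-Seq, a transcribed, DNA-blocked target RNA library […] met 1 nM active affinity-purified piRISC with one synthetic guide at 33 °C for 0–8 or 0–960 min in HEPES–potassium acetate buffer, with or without 500 nM GTSF1 partner protein. Uncleaved targets were sequenced and normalised to depth and weakly complementary targets, with three trials pooled and k3 capped at 0.0001 min^-1. A burst-and-steady-state fit supplied the pre-steady-state cleavage rate.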
# 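Also: 1 nM active piRISC with 0.1 nM target library at 33 °C single turnover.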
row,Sequence,pre-steady-state target cleavage rate
1,UCCUGGAUGUCCUUGGUUAGUAUUUAGUUA,0.0867 ± 0.022
2,UCCUGGAUGAGCUUGCAUAGAAUAUAGUUA,0.0218 ± 0.0083
3,UCCUGGAACAGCUAGCAUAGUAUAUAGUUA,0.229 ± 0.026
4,UCCUGGAUCAGCUUGCAAGUAUUUAGUUA,0.0793 ± 0.011
5,UCCUGGAUGUCGAUGCAUAGUAUUUAGUUG [g2:g17:cont:t1G],0.0776 ± 0.013
6,UCCUGGAUGAGCAUGCAUAGUAUUUUGUUA,0.115 ± 0.025
7,UCCUCCUACAGCUUCCAUUGUAUUUAGUUA,0.0834 ± 0.015
8,UCCUGGUUCAGCUUGCAUAGUAUUUUCAAA,0.0427 ± 0.016
9,UCCUGGAUGUCGAAGCAUAGUAUAAUGUUA,0.0052 ± 0.0029
10,UCCUGGAACAGCUUGCAUUAGUAUUUAGUUA,0.0128 ± 0.0055
11,UCCUGGAUCAGCUUGCAUAGUUAUUAGUAA,0.00826 ± 0.0047
12,UCCUGGUACAGCAUGCAUAGAAUUUAGUUA,0.197 ± 0.07
13,UCCUGGAUGUCGUUGCAUAGUAUAAAGUUA,0.0728 ± 0.018
14,UCCUGGUACAGCUUGCAUAGAAUUUUGUUA,0.0466 ± 0.016
15,UCCUGGAUGUCGAAGCAUAGUAUUUUAGUUA,0.0433 ± 0.01
16,UCCUGCUACAGCUUGCAAAGUAAUUAGUUA,0.124 ± 0.018
17,UCCUGCUACAGCUUGCAUAGAUAUUAGUUA,0.0176 ± 0.0073

row,Sequence,pre-steady-state target cleavage rate
1,UCCUGGAUGUCGUUGCAUAGAAUUUAGUUA,0.00458 ± 0.0035
2,UCCUCCUACAGCCUGCAUAGUAUUUAGUUA,0.287 ± 0.018
3,UCCUGGAUGUCGUUCCAUAGUAUUUAGUUA,0.00992 ± 0.0041
4,UCCUGGUAGAGCUUGCAUAGUAUUUUGUUA,0.143 ± 0.03
5,UCCUGGAUCAGCUUGCAUAGUAUAUACAAA,0.0964 ± 0.023
6,UCCUGGAUCAGGAUGCAUAGUAUUUACAAA,0.0127 ± 0.0048
7,UCCUGGAUGUCGUUGCAUAGUAUUUAGUAA,0.191 ± 0.03
8,UCCUGGUACUGCUUGCAUAGUAUUUUGUUA,0.0539 ± 0.019
9,UCCUGGAUGUCCUUGCAUUGUAUAUAGUUA,0.0803 ± 0.022
10,UCCUGGUACAGCUUGCAUAGUAUUUCGUUA,0.114 ± 0.037
11,UCCUGCUACACGUUGCAUAGUAUUUACAAA,0.0287 ± 0.01
12,UCCUGGAUGACCUUCCAUAGUAUUUAGUUA,0.024 ± 0.0096
13,UCCUGGAUCAGCUUGGAUAGUAUUUAGAUA,0.0949 ± 0.016
14,UCCUCCUACAGGAAGCAUAGUAUUUUCAAA,0.0352 ± 0.012
15,UCCUGGAUGUCGAUGCAUCGUAUUUAGUUA,0.0238 ± 0.0073
16,UCCUCCUACAGCAAGCAUAGUAUUUUCAAA,0.111 ± 0.025

# Same assay, conditions: auxiliary factor: none (no GTSF1)
row,Sequence,pre-steady-state target cleavage rate
1,UCCUGGAUGUCCUUGGUUAGUAUUUAGUUA,0.00681 ± 0.0022
2,UCCUGGAACAGCUAGCAUAGUAUAUAGUUA,0.00524 ± 0.0027
3,UCCUGGAUCAGCUUGCAAGUAUUUAGUUA,0.00478 ± 0.0023
4,UCCUGGAUGUCGAUGCAUAGUAUUUAGUUG [g2:g17:cont:t1G],0.00604 ± 0.0026
5,UCCUGGAUGUCGAAGCAUAGUAUUAUCUUA,< 0.0001
6,UCCUGGAUGUCGAACGUAUCUAUUUAGUCA,< 0.0001
7,UCCUGGAUGUCGUUGCAUAGUAUAAAGUUA,0.00407 ± 0.0022
8,UCCUGGAUGUCGAACCUUAGUAUUUAGAUA,< 0.0001
9,UCCUGGAUGUCGAACGUAUGUAUAAAGUUA,< 0.0001
10,UCCUGGAUGUCGAAGCAUAGUAUUUUAGUUA,0.00324 ± 0.0028
11,UCCUGGAUGUCGAACCAUGAGUAUUUAGUUA,< 0.0001
12,UCCUGCUACAGCUUGCAAAGUAAUUAGUUA,0.00266 ± 0.0025
13,UCCUCCUACAGCCUGCAUAGUAUUUAGUUA,0.0111 ± 0.0024
14,UCCUGGUAGAGCUUGCAUAGUAUUUUGUUA,0.00365 ± 0.003
15,UCCUGGAUGUCGUUGCAUAGUAUUUAGUAA,0.00351 ± 0.0029
16,UCCUGGUACAGCUUGCAUAGCUAUUUAGUUA,0.0041 ± 0.004
17,UCCUGGUACUGCUUGCAUAGUAUUUUGUUA,0.00457 ± 0.0034
18,UCCUGGAUGUCGAACCAUACUAUUAAGUUA,< 0.0001
19,UCCUGGAUGUCCUUGCAUUGUAUAUAGUUA,0.00438 ± 0.0024
20,UCCUGGAUGUCGAUGCAUCGUAUUUAGUUA,0.00865 ± 0.0025
